Compound activity (PubChem BioAssay)
MPTP inh: inhibitors of mitochondrial permeability transition pore; isolated mouse mitochondria, Ca2+ swelling absorbance, 30 min; inhibition, % at 10 µM; 360,000 compounds, 1.4% hits;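 active means inhibition of 50% or more, scaled per plate between neutral and stimulator controls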;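 further: 0% = DMSO wells given calcium and 100% = 1 mM EGTA wells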
tim23-1 inh: growth inhibitors of tim23-1 mutant yeast; S. cerevisiae tim23-1 growth, BacTiter-Glo luminescence, 24 h; inhibition, % at 20 µM; 330,000 compounds, 1.3% hits; AID 463212;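 active means growth inhibition of the mutant yeast at or above 50%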;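 further: temperature-sensitive mutant grown at 25 °C; plate controls were DMSO-treated mutant yeast for no effect and medium wells lacking yeast for full effect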
TIM10 inh: inhibits growth of TIM10 yeast strain; 330,000 compounds, 1.4% hits; S. cerevisiae TIM10 strain growth, BacTiter-Glo luminescence, 24 h; inhibition, % at 10 µM;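 active means inhibition of 40% or more at the single tested concentration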;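 further: wild-type TIM10 isogenic control strain grown at permissive 25 °C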
tim10-1 inh: inhibits growth of tim10-1 mutant yeast. S. cerevisiae tim10-1 ts strain growth, BacTiter-Glo, 24 h. inhibition, % at 20 µM. 330,000 compounds, 2.2% hits;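 active means inhibition of at least 40%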;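 further: mutant grown at 25 °C; 0% = DMSO wells with yeast and 100% = wells holding no yeast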
Mdm2-MdmX inh: disrupts the human Mdm2-MdmX interaction; SaOS-2 split-luciferase Mdm2/MdmX complementation, luminescence; inhibition, % at 8 µM; 330,000 compounds, 3% hits; AID 485346;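 active means inhibition of at least 50% at 8 µM in the primary screen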
tim10-1 confirm: tim10-1 yeast growth inhibition, confirmed | AID 463213 | shares compounds with tim10-1 inh | 7,400 compounds, 56% hits | S. cerevisiae tim10-1 ts strain growth, BacTiter-Glo, 24 h | inhibition, % at 20 µM;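 active means inhibition of yeast growth at or above a set limit in either of two repeat tests at 20 µM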;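 further: tim10-1 mutant grown at permissive 25 °C to find synthetic lethal compounds; 0% = DMSO yeast wells and 100% = medium wells without yeast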
TIM10 conf: TIM10 yeast growth inhibition, confirmed; shares compounds with TIM10 inh; S. cerevisiae tim10 strain growth, BacTiter-Glo luminescence, 24 h; inhibition, % at 10 µM; 4,600 compounds, 63% hits; AID 463215;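 active means inhibition of yeast growth at or above a set limit in either of two replicates at 10 µM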;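 further: this counterscreen used the strain with wild-type TIM10; 0% = yeast with DMSO and 100% = medium wells lacking yeast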
tim23-1 confirm: confirmation of tim23-1 mutant yeast growth inhibitors. inhibition, % at 20 µM. S. cerevisiae tim23-1 growth, BacTiter-Glo luminescence, 24 h. shares compounds with tim23-1 inh. AID 463218. 4,400 compounds, 83% hits;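 active means inhibition above about 39% in either of two replicate wells at 20 µM, limit read from the data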;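 further: temperature-sensitive tim23-1 mutant grown at 25 °C; 0% = DMSO wells with yeast and 100% = medium wells without yeast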
Mdm2-MdmX conf: confirmation of human Mdm2/MdmX interaction inhibitors; shares compounds with Mdm2-MdmX inh; Mdm2-MdmX binding, luminescent assay; inhibition, % at 8 µM; 10,000 compounds, 55% hits; in the data active means inhibition above about 40%
FLuc counter: inhibits full-length luciferase, flagging false Mdm2/MdmX hits; inhibition, % at 8 µM; 6,200 compounds, 77% hits; SaOS-2 full-length luciferase counterscreen, luminescence; shares compounds with Mdm2-MdmX inh;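 active means mean inhibition at 8 µM reaching about 37%, which flags the compound as non-specific, limit read from the data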;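 further: p53-null SaOS-2 cells with luciferase driven by a doxycycline-inducible promoter; compound on cells about two nights before reading with doxycycline added after day one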
* = called active by the depositor. Shown are actives, neighbours in structure and some others; about 6.3% of the full set was active somewhere.

`CC(C)N=c1cc2n(-c3ccc(Cl)cc3)c3ccccc3nc-2cc1Nc1ccc(Cl)cc1` gave MPTP inh 4, tim23-1 inh 58*, TIM10 inh 24, tim10-1 inh 41*, Mdm2-MdmX inh 97*, tim10-1 confirm 2, tim23-1 confirm 57*, Mdm2-MdmX conf 94* and FLuc counter 6.
For COCCCN1C(=O)C(CC(=O)NCc2cccc3ccccc23)CC(C(=O)N2CCCCCC2)=C1C (stereo unspecified) the results were MPTP inh -1.
Screening CC1C(=O)N(Cc2cn(Cc3ccco3)nn2)CCS(=O)(=O)N1Cc1ccc(-c2cccc(N(C)C)c2)cc1 (stereo unspecified) returned MPTP inh -1.
COc1ccc(C2CC(c3cccs3)=NN2C(=O)c2ccccc2)cc1OC (stereo unspecified) was read as MPTP inh 0, tim23-1 inh 29, TIM10 inh 16, tim10-1 inh 20 and Mdm2-MdmX inh 17.
For Cc1cccc(/C(N)=N/OC(=O)c2ccoc2C)c1 the results were MPTP inh -1, tim23-1 inh 67*, TIM10 inh 55*, tim10-1 inh 44*, Mdm2-MdmX inh 94*, tim10-1 confirm 55*, TIM10 conf 39*, tim23-1 confirm 50*, Mdm2-MdmX conf 47* and FLuc counter 167*.
For Cc1ccc(C(=O)NC(C#N)=C(Cl)Cl)cc1 the results were tim23-1 inh 69*, TIM10 inh 45*, tim10-1 inh 51*, Mdm2-MdmX inh 100*, tim10-1 confirm 41*, TIM10 conf 30, tim23-1 confirm 62*, Mdm2-MdmX conf 99* and FLuc counter 53*.
Screening COc1cccc(NC(=O)CN(C)C(=O)c2cc(-c3ccccc3)nc3ccccc23)c1 returned MPTP inh 0, tim23-1 inh 1, TIM10 inh 11, tim10-1 inh -9 and Mdm2-MdmX inh 18.
O=C(Nc1ccc(N2CCOCC2)c(Cl)c1)c1c(F)c(F)c(F)c(F)c1F was read as MPTP inh 14, tim23-1 inh 24, TIM10 inh 32, tim10-1 inh 50*, Mdm2-MdmX inh 57*, tim10-1 confirm 40*, Mdm2-MdmX conf 46* and FLuc counter 45*.
N/C(=N\OC(=O)C12CC3CC(CC(C3)C1)C2)c1ccccc1 was read as MPTP inh -1, tim23-1 inh 70*, TIM10 inh 79*, tim10-1 inh 65*, Mdm2-MdmX inh 54*, tim10-1 confirm 54*, TIM10 conf 78*, tim23-1 confirm 71* and Mdm2-MdmX conf 9.
Screening Cc1ccc(S(=O)(=O)c2nc(S(C)(=O)=O)sc2N2CCCCC2C)cc1 (stereo unspecified) returned MPTP inh 1, tim23-1 inh 43, TIM10 inh 37, tim10-1 inh 42*, Mdm2-MdmX inh 57*, tim10-1 confirm 43*, Mdm2-MdmX conf 41* and FLuc counter 40*.
CCOC(=O)[C@]12CCCC=C1N(Cc1ccco1)C(=O)[C@H](CC(=O)NCc1cccc(C(F)(F)F)c1)C2 was read as MPTP inh 0.
Screening Cc1cc(C)c2nc(C(F)(F)F)c(C#N)c(N)c2c1 returned MPTP inh 38, tim23-1 inh 11, TIM10 inh 30, tim10-1 inh 42*, Mdm2-MdmX inh 71*, tim10-1 confirm 20, Mdm2-MdmX conf 86* and FLuc counter 55*.
Screening O=C1C(c2ccccc2)=[N+]([O-])c2ccccc21 returned MPTP inh 0, tim23-1 inh 61*, TIM10 inh 55*, tim10-1 inh 58*, Mdm2-MdmX inh 93*, tim10-1 confirm 47*, TIM10 conf 53*, tim23-1 confirm -59 and Mdm2-MdmX conf 19.
For NS(=O)(=O)c1cccc(NC(=O)COC(=O)CCC(=O)c2cccs2)c1 the results were MPTP inh 0, tim23-1 inh -9, TIM10 inh 2, tim10-1 inh -10 and Mdm2-MdmX inh 15.
CCCN(CCC)C(=S)NC(=O)c1ccc(-c2ccccc2)cc1 was read as MPTP inh 2, tim23-1 inh 32, TIM10 inh 44*, tim10-1 inh 42*, Mdm2-MdmX inh 55*, tim10-1 confirm 16, TIM10 conf 42* and Mdm2-MdmX conf 26.
N#Cc1ccc(S(=O)(=O)N2CCCCC2c2cc(C(=O)NCc3ccccc3)no2)cc1 (stereo unspecified) was read as MPTP inh 0.
O=C1N/C(=C/c2ccc(Br)s2)C(=O)N1c1ccccc1 was read as MPTP inh 0, tim23-1 inh 11, TIM10 inh -7, tim10-1 inh 46*, Mdm2-MdmX inh 51*, tim10-1 confirm 30 and Mdm2-MdmX conf 26.
Screening CC(C)c1ccc(N2C(=O)CC(Sc3nc4ccccc4o3)C2=O)cc1 (stereo unspecified) returned MPTP inh 4, tim23-1 inh 30, TIM10 inh 53*, tim10-1 inh 52*, Mdm2-MdmX inh 100*, tim10-1 confirm 46*, TIM10 conf 41* and Mdm2-MdmX conf 29.
CC(=O)c1cccc(NC(=O)C2Cc3c(-c4ccccc4Oc4ccccc4)ccnc3O2)c1 (stereo unspecified) was read as MPTP inh 4.
CCOC(=O)[C@]12CCC=C1N(Cc1ccco1)C(=O)[C@H](CC(=O)NCc1cccc3ccccc13)C2 was read as MPTP inh 0.
`C=CCC[C@@H](Cc1ccc(F)cc1)C(=O)OC[C@H](Cc1c[nH]c2ccccc12)NC(=O)[C@@H](CC=C)CC(=O)N[C@H](CO)Cc1ccccc1` gave MPTP inh 0, tim23-1 inh -4, TIM10 inh -9, tim10-1 inh -1 and Mdm2-MdmX inh 44.
`N/C(=N\OC(=O)c1cccc(Cn2cc(C(F)(F)F)ccc2=O)c1)c1ccccc1` gave MPTP inh 2, tim23-1 inh 1, TIM10 inh 22, tim10-1 inh 44*, Mdm2-MdmX inh 68*, tim10-1 confirm 52* and Mdm2-MdmX conf 24.
Screening COc1cccc(F)c1C(C[N+](=O)[O-])c1c(N)n(C)c(=O)n(C)c1=O (stereo unspecified) returned MPTP inh 2, tim23-1 inh 82*, TIM10 inh 46*, tim10-1 inh 54*, Mdm2-MdmX inh 95*, tim10-1 confirm 60*, TIM10 conf 52*, tim23-1 confirm 82*, Mdm2-MdmX conf 45* and FLuc counter 36*.
